Inconclusive results are not listed. Active and inactive are the calls of the source. Calls come from the whole dose curve; as a rule, active = well fitted cell-killing curve with a large enough effect; inconclusive = small, poorly fitted or top-dose-only effect, or effect the other way; inactive = no such curve, though single readings can be large or run the other way.
What follows are compounds tested on SW626 (assay: Confirmatory qHTS for gynecologic anti-cancer compounds from libraries of approved drugs and bioactive compounds). Conditions: gynecologic cancer cell panel viability, ATPlite luminescence, 48 h; series mostly up to 57.6 µM; activity change, negative = viability loss: at the top concentration.
Outline: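 ATPlite luminescence read-out of cell viability; IC50 from 11-point 1:3 titrations, 57.5 uM to 0.977 nM, 48 h compound exposure at 37 C, 5% CO2. Cells seeded at 1,000/well 16 h before dosing.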
In the case of `COc1cc(Nc2c(C#N)cnc3cc(OCCCN4CCN(C)CC4)c(OC)cc23)c(Cl)cc1Cl`, the Potency is reported as 19.3 µM (active). With `CC[C@@]1(O)C(=O)OCc2c1cc1n(c2=O)Cc2cc3c(CN(C)C)c(O)ccc3nc2-1` the Potency was 0.863 µM (active). With `Cc1cc(SCc2sc(-c3ccc(C(F)(F)F)cc3)nc2C)ccc1OCC(=O)O` the “activity change, negative = viability loss” value was 2.54% (inactive). With `CS(=O)(=O)c1ccc(-c2cnc(N)c(C(=O)Nc3ccccc3)n2)cc1` the “activity change, negative = viability loss” value was 2.68% (inactive). `Cc1cc(C2CCCCC2)n(O)c(=O)c1` was tested, and the Potency was 8.86 µM (active). For `Cc1cncc2cccc(S(=O)(=O)N3CCCN(C(=O)CN)C[C@@H]3C)c12`, the “activity change, negative = viability loss” value was -17% (inactive). `CCCCc1nc2cc(/C=C/C(=O)NO)ccc2n1CCN(CC)CC` was tested, and the Potency was 0.769 µM (active). For `CN1C(=O)C(Cc2c[nH]c3ccccc23)NC1=S` (stereo not given), the “activity change, negative = viability loss” value was 11.2% [at 19.5 µM] (inactive). In the case of `COc1cc2ncnc(Nc3ccc(F)c(Cl)c3)c2cc1OCCCN1CCOCC1`, the “activity change, negative = viability loss” value is reported as -20.8% (inactive). With `COc1cc(C(=O)N2CCC(N3CCN(C)CC3)CC2)ccc1Nc1ncc2c(n1)N(C)c1ccccc1C(=O)N2C` the Potency was 7.69 µM (active). `NC1(c2ccc(-c3nc4ccn5c(=O)[nH]nc5c4cc3-c3ccccc3)cc2)CCC1` was tested, and the “activity change, negative = viability loss” value was -17.6% (inactive). In the case of `S=c1nc[nH]c2nc[nH]c12`, the Potency is reported as 6.85 µM (active). With `COc1cc2c(NC3CCN(C(C)C)CC3)nc(C3CCCCC3)nc2cc1OCCCN1CCCC1` the Potency was 10.9 µM (active). In the case of `COc1c(C)c2c(c(O)c1C/C=C(\C)CCC(=O)OCCN1CCOCC1)C(=O)OC2`, the “activity change, negative = viability loss” value is reported as -9.7% (inactive). With `C=CC(=O)Nc1cccc(Oc2nc(Nc3ccc(N4CCN(C)CC4)cc3)ncc2Cl)c1` the Potency was 24.3 µM (active).
% is set by controls: 0 for no effect and ±100 for the full control effect; potency is the fitted concentration of half-maximal effect.
Note: nearly all actives have a fitted effect of over 55% in size.
